Reference: PubChem BioAssay (NCATS)
Inconclusive results are not listed. Active and inactive are the calls of the source. Calls come from the whole dose curve; as a rule, active = well fitted curve in the direction sought with a large enough effect; inconclusive = small, poorly fitted or top-dose-only effect, or another doubt; inactive = no such curve, though single readings can be large; an effect the other way counts as inactive or inconclusive.

What was measured:
NIH3T3 [1] = test: Cytotoxic Profiling of Annotated Libraries Using Quantitative High-Throughput Screening (AID 1296008); settings: Five cell lines viability, CellTiter-Glo ATP luminescence, 48-72 h; max response: active compounds read low; note: nearly all actives have a fitted effect of over 60% in size
Method in brief: (§1)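 Cytotoxicity was measured as CellTiter-Glo ATP luminescence, read after 10 min at room temperature. Compound treatment of the cells lasted 48 or 72 hr at 37 degrees Celsius in a qHTS format.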

MCC-13 = test: qHTS assay to identify novel small-molecules to repurpose for Merkel cell carcinoma treatment (AID 1296009); settings: MCC and control cell lines, CellTiter-Glo viability, 72 h; series mostly up to 46 µM; note: nearly all actives have a fitted effect of over 60% in size
Method in brief: (§2)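 After compound transfer in DMSO, plates were kept 72 hr at 37 degree celsius. Luminescent ATP signal from CellTiter-Glo served as viability measure, normalized against DMSO and no-cell controls.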

MKL-1 = test: as above; settings: MCC and control cell lines, CellTiter-Glo viability, 72 h; series mostly up to 46 µM
Method in brief: as §2

MKL-2 = test: as above; settings: MCC and control cell lines, CellTiter-Glo viability, 72 h; series mostly up to 46 µM
Method in brief: as §2

WaGa = test: as above; settings: MCC and control cell lines, CellTiter-Glo viability, 72 h; series mostly up to 46 µM
Method in brief: as §2

C33A = test: Primary qHTS to identify gynecologic anti-cancer compounds using libraries of approved drugs and bioactive compounds (AID 1345084); settings: Gynecologic cancer cell panel viability, ATPlite luminescence, 48 h; series mostly up to 57.5 µM; note: nearly all actives have a fitted effect of over 55% in size
Method in brief: (§3)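 Five-point cytotoxicity, 48 h drug exposure at 37 C, 5% CO2, on cells seeded 16 h beforehand. ATP content read by ATPlite luminescence.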

CAOV3 = test: as above; settings: Gynecologic cancer cell panel viability, ATPlite luminescence, 48 h; series mostly up to 57.5 µM
Method in brief: as §3

CASKI = test: as above; settings: Gynecologic cancer cell panel viability, ATPlite luminescence, 48 h; series mostly up to 57.5 µM
Method in brief: as §3

Es-2 = test: as above; settings: Gynecologic cancer cell panel viability, ATPlite luminescence, 48 h; series mostly up to 57.5 µM
Method in brief: as §3

Hek293T [2] = test: as above; settings: Gynecologic cancer cell panel viability, ATPlite luminescence, 48 h, control line for the selectivity index; series mostly up to 57.5 µM
Method in brief: as §3

JEG-3 = test: as above; settings: Gynecologic cancer cell panel viability, ATPlite luminescence, 48 h; series mostly up to 57.5 µM
Method in brief: as §3

OV90 = test: as above; settings: Gynecologic cancer cell panel viability, ATPlite luminescence, 48 h; series mostly up to 57.5 µM
Method in brief: as §3

HeLa = test: as above; settings: Gynecologic cancer cell panel viability, ATPlite luminescence, 48 h; series mostly up to 57.5 µM
Method in brief: as §3

HACAT = test: qHTS assay to identify novel small-molecules to repurpose for Merkel cell carcinoma treatment (AID 1296009); settings: MCC and control cell lines, CellTiter-Glo viability, 72 h; at 44.8 µM (top of the series) unless noted; note: nearly all actives have a fitted effect of over 60% in size
Method in brief: as §2

UISO = test: as above; settings: MCC and control cell lines, CellTiter-Glo viability, 72 h; series mostly up to 46 µM
Method in brief: as §2

KB-3-1 = test: Cytotoxic Profiling of Annotated Libraries Using Quantitative High-Throughput Screening (AID 1296008); settings: Five cell lines viability, CellTiter-Glo ATP luminescence, 48-72 h; max response: active compounds read low; note: nearly all actives have a fitted effect of over 60% in size
Method in brief: as §1

MCC-26 = test: qHTS assay to identify novel small-molecules to repurpose for Merkel cell carcinoma treatment (AID 1296009); settings: MCC and control cell lines, CellTiter-Glo viability, 72 h; series mostly up to 46 µM; note: nearly all actives have a fitted effect of over 60% in size
Method in brief: as §2

HEK293T [3] = test: as above; settings: MCC and control cell lines, CellTiter-Glo viability, 72 h; at 44.8 µM (top of the series) unless noted
Method in brief: as §2

NIH3T3 [4] = test: as above; settings: MCC and control cell lines, CellTiter-Glo viability, 72 h; at 44.8 µM (top of the series) unless noted
Method in brief: as §2
% is set by controls: 0 for no effect and ±100 for the full control effect; potency is the fitted concentration of half-maximal effect.

COc1cc(-c2ccc(=O)[nH]n2)ccc1OC(F)F
inactive: max response (NIH3T3 [1]) -9.32% | Potency (MCC-13) | Potency (MKL-1) | Potency (MKL-2) | Potency (WaGa) | Potency (C33A) | Potency (CAOV3) | Potency (CASKI) | Potency (Es-2) | Potency (Hek293T [2]) | Potency (JEG-3) | Potency (OV90)

COc1ccc(CCN2CCC(Nc3nc4ccccc4n3Cc3ccc(F)cc3)CC2)cc1
active: Potency (NIH3T3 [1]) 4.73 µM | Potency (MCC-13) 23.7 µM | Potency (MKL-2) 13.3 µM | Potency (WaGa) 21.1 µM | Potency (HeLa) 28.2 µM

COc1ccc(OC)c(C(O)CNC(=O)CN)c1 (configuration not stated)
inactive: outcome (HACAT) | Potency (MCC-13) | Potency (MKL-1) | Potency (MKL-2) | Potency (UISO) | Potency (WaGa) | Potency (C33A) | Potency (CAOV3) | Potency (CASKI) | Potency (Es-2) | Potency (HeLa) | Potency (JEG-3) | Potency (OV90)

CC(C)(C)CC(C)(C)c1ccc(O)c(Cc2ccc(Cl)cc2Cl)c1
inactive: max response (KB-3-1) -6.63% | Potency (C33A) | Potency (CAOV3) | Potency (CASKI) | Potency (JEG-3) | Potency (OV90)

CCOC(=O)/C=C(C)/C=C/C=C(C)/C=C/c1c(C)cc(OC)c(C)c1C
inactive: outcome (HACAT) | Potency (MCC-13) | Potency (MCC-26) | Potency (C33A) | Potency (CAOV3) | Potency (CASKI) | Potency (Es-2) | Potency (HeLa) | Potency (Hek293T [2]) | Potency (JEG-3) | Potency (OV90)

NCCCC[C@H](N[C@@H](CCc1ccccc1)C(=O)O)C(=O)N1CCC[C@H]1C(=O)O
inactive: outcome (HEK293T [3]) | Potency (MCC-13) | Potency (MCC-26) | Potency (MKL-1) | Potency (MKL-2) | Potency (UISO) | Potency (WaGa) | Potency (C33A) | Potency (CAOV3) | Potency (CASKI) | Potency (Es-2) | Potency (HeLa) | Potency (Hek293T [2]) | Potency (JEG-3) | Potency (OV90)

CCCCCCCCCCCCCCCC[N+](C)(C)CCN(Cc1ccc(OC)cc1)c1ncccn1
active: Potency (MKL-1) 5.96 µM | Potency (MKL-2) 2.37 µM | Potency (UISO) 10.6 µM | Potency (WaGa) 16.8 µM | Potency (CAOV3) 17.8 µM
inactive: max response (KB-3-1) -4.99%

CCN1CCC[C@H]1CNC(=O)c1c(OC)ccc(Br)c1OC
inactive: outcome (HEK293T [3]) | Potency (MCC-13) | Potency (MCC-26) | Potency (MKL-1) | Potency (MKL-2) | Potency (UISO) | Potency (WaGa) | Potency (C33A) | Potency (CAOV3) | Potency (CASKI) | Potency (Es-2) | Potency (HeLa) | Potency (Hek293T [2]) | Potency (JEG-3) | Potency (OV90)

CC[C@@H](CO)NCCN[C@@H](CC)CO
inactive: outcome (HEK293T [3]) | Potency (MCC-13) | Potency (MCC-26) | Potency (MKL-1) | Potency (MKL-2) | outcome (NIH3T3 [4]) | Potency (UISO) | Potency (WaGa) | Potency (C33A) | Potency (CAOV3) | Potency (CASKI) | Potency (Es-2) | Potency (HeLa) | Potency (Hek293T [2]) | Potency (JEG-3) | Potency (OV90)

Cc1ccnc(NS(=O)(=O)c2ccc(N)cc2)n1
inactive: outcome (HACAT) | outcome (HEK293T [3]) | Potency (MCC-13) | Potency (MKL-1) | Potency (MKL-2) | Potency (UISO) | Potency (WaGa) | Potency (C33A) | Potency (CAOV3) | Potency (CASKI) | Potency (Es-2) | Potency (HeLa) | Potency (Hek293T [2]) | Potency (JEG-3) | Potency (OV90)

CC1=C(C(=O)OC(C)C)C(c2cccc([N+](=O)[O-])c2)C(C(=O)OC2CN(C(c3ccccc3)c3ccccc3)C2)=C(N)N1 (configuration not stated)
active: Potency (KB-3-1) 18.4 µM | Potency (MKL-1) 21.1 µM | Potency (MKL-2) 16.8 µM
inactive: Potency (C33A) | Potency (CASKI) | Potency (Es-2) | Potency (HeLa) | Potency (Hek293T [2]) | Potency (JEG-3) | Potency (OV90)

Nc1ccc(C(=O)Nc2ccccc2N)cc1
inactive: max response (KB-3-1) -27.7% | Potency (C33A) | Potency (CASKI) | Potency (Hek293T [2]) | Potency (JEG-3)
active: Potency (MKL-1) 18.8 µM | Potency (MKL-2) 5.96 µM | Potency (WaGa) 2.66 µM

CC(C)(CO)[C@@H](O)C(=O)NCCCO
inactive: Potency (MCC-13) | Potency (MCC-26) | Potency (MKL-1) | Potency (MKL-2) | outcome (NIH3T3 [4]) | Potency (UISO) | Potency (WaGa) | Potency (C33A) | Potency (CAOV3) | Potency (CASKI) | Potency (Es-2) | Potency (HeLa) | Potency (Hek293T [2]) | Potency (JEG-3) | Potency (OV90)

CCN(CC)CCOc1ccc(C(O)(Cc2ccc(Cl)cc2)c2ccc(C)cc2)cc1 (configuration not stated)
active: Potency (KB-3-1) 16.4 µM | Potency (MKL-2) 7.5 µM | Potency (WaGa) 18.8 µM | Potency (OV90) 17.8 µM
inactive: Potency (HeLa) | Potency (JEG-3)

C[C@@H]1CN(CCCn2c3ccccc3c3ccccc32)C[C@H](C)N1
inactive: max response (KB-3-1) 0.54% | Potency (MCC-26)
active: Potency (C33A) 22.4 µM | Potency (OV90) 25.1 µM

CC1=C(C(=O)O)N2C(=O)[C@@H](NC(=O)[C@H](N)c3ccc(O)cc3)[C@H]2SC1
inactive: outcome (HEK293T [3]) | Potency (MCC-13) | Potency (MCC-26) | Potency (MKL-1) | Potency (MKL-2) | Potency (UISO) | Potency (WaGa) | Potency (C33A) | Potency (CASKI) | Potency (Es-2) | Potency (HeLa) | Potency (Hek293T [2]) | Potency (JEG-3) | Potency (OV90)

CCN1CCCC1=O
inactive: Potency (C33A) | Potency (CAOV3) | Potency (CASKI) | Potency (Es-2) | Potency (HeLa) | Potency (Hek293T [2]) | Potency (JEG-3) | Potency (OV90)

CC(=O)OCC(=O)[C@@]1(O)CC[C@H]2[C@@H]3CCC4=CC(=O)C=C[C@]4(C)[C@H]3[C@@H](O)C[C@@]21C
inactive: Potency (C33A) | Potency (CAOV3) | Potency (CASKI) | Potency (Es-2) | Potency (HeLa) | Potency (Hek293T [2]) | Potency (JEG-3) | Potency (OV90)

CC(=O)OCC(=O)[C@@]12OC(C)(C)O[C@@H]1C[C@H]1[C@@H]3C[C@H](F)C4=CC(=O)C=C[C@]4(C)[C@@]3(F)[C@@H](O)C[C@@]12C
inactive: Potency (C33A) | Potency (CASKI) | Potency (Es-2) | Potency (HeLa) | Potency (Hek293T [2]) | Potency (JEG-3) | Potency (OV90)

CC(Cc1cccc(C(F)(F)F)c1)NCCOC(=O)c1ccccc1 (configuration not stated)
inactive: Potency (MCC-13) | Potency (MKL-1) | Potency (MKL-2) | outcome (NIH3T3 [4]) | Potency (UISO) | Potency (WaGa) | Potency (C33A) | Potency (CAOV3) | Potency (CASKI) | Potency (Es-2) | Potency (HeLa) | Potency (Hek293T [2]) | Potency (JEG-3) | Potency (OV90)

C/C=C/c1ccc(OC)cc1
inactive: Potency (C33A) | Potency (CASKI) | Potency (Es-2) | Potency (HeLa) | Potency (Hek293T [2]) | Potency (JEG-3) | Potency (OV90)

CC(Cc1ccccc1)(NC(=O)CN)c1ccccc1 (configuration not stated)
inactive: Potency (C33A) | Potency (CASKI) | Potency (Es-2) | Potency (HeLa) | Potency (Hek293T [2]) | Potency (JEG-3) | Potency (OV90)
